{"source": "PubChem BioAssay (NCATS)", "note": "Records with an inconclusive call do not appear. Calls of active or inactive are those of the source. Calls come from the whole dose curve; as a rule, active = well fitted inhibition curve with a large enough effect; inconclusive = small, poorly fitted or top-dose-only effect; inactive = flat fitted curve, though single readings scatter. % is set by controls: 0 for no effect and ±100 for the full control effect; potency is the fitted concentration of half-maximal effect."}
{"molecular_target": "Dual specificity protein kinase CLK4 (Homo sapiens) (UniProt Q9HAZ1)", "sequence (Q9HAZ1 whole entry, looked up)": "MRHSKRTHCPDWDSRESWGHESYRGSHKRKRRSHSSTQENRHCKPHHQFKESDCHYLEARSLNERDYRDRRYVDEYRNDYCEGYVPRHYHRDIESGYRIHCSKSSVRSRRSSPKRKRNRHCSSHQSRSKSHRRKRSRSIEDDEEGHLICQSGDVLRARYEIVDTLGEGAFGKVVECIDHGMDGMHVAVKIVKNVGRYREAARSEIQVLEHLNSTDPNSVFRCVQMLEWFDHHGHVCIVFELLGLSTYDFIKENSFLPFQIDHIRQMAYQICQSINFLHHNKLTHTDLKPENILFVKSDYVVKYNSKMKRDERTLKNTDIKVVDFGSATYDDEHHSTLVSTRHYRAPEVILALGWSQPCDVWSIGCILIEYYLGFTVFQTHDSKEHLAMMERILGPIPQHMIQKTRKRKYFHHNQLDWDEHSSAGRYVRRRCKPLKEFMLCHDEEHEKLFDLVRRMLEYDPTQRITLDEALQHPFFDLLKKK", "test": "qHTS Assay for Inhibitors of CDC-like Kinase 4 (ADP-FP Assay) (AID 1795); note: nearly all actives have a fitted effect of over 60% in size", "conditions": "Transcreener ADP fluorescence polarization; series mostly up to 50 µM; activity change, negative = inhibition: at the top concentration", "outline": "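Recombinant Clk4 (6.25 nM) phosphorylated 100 uM RS repeat peptide with 1 uM ATP in 25 mM Tris pH 7.5, 10 mM MgCl2, 0.5 mM EGTA, 2.5 mM DTT, 0.01% Triton X-100 for 1 h. ADP was detected by Transcreener ADP2 competitive fluorescence polarization after 30 min at room temperature.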"}
{"smiles": "COc1ccc(CNc2ncncc2-c2ccccc2OC)c(OC)c1", "activity change, negative = inhibition": "-6.22% (inactive)"}
{"smiles": "COCCn1c(=O)c(-c2cccs2)nc2cnc(Oc3ccccc3)nc21", "activity change, negative = inhibition": "4.29% (inactive)"}
{"smiles": "CN(C)c1ncnc2ccc(-c3cccc(NS(C)(=O)=O)c3)cc12", "Potency": "12.6 µM (active)"}
{"smiles": "COc1ccc(Oc2ncc3nc(-c4ccc(F)cc4)c(=O)n(C[C@H]4CCCO4)c3n2)cc1", "activity change, negative = inhibition": "5.13% (inactive)"}
{"smiles": "CN(C)c1ncc2nc(CCc3ccccc3)c(=O)n(CCC#N)c2n1", "activity change, negative = inhibition": "11.7% (inactive)"}
{"smiles": "CN(C)c1ncc2nc(CCc3ccccc3)c(=O)n(CCc3ccccc3)c2n1", "activity change, negative = inhibition": "6.58% (inactive)"}
{"smiles": "COc1ccc(CNc2cc(-c3cccc(NS(C)(=O)=O)c3)ncn2)c(OC)c1", "activity change, negative = inhibition": "-5.05% (inactive)"}
{"smiles": "O=c1c(CCc2ccccc2)nc2cnc(Nc3ccccc3)nc2n1C[C@H]1CCCO1", "activity change, negative = inhibition": "-0.613% (inactive)"}
{"smiles": "CCNc1ncc2nc(CCc3ccccc3)c(=O)n(Cc3cccc(OC)c3)c2n1", "activity change, negative = inhibition": "11.1% (inactive)"}
{"smiles": "COCCn1c(=O)c(-c2cc(F)cc(F)c2)nc2cnc(N3CCN(C)CC3)nc21", "activity change, negative = inhibition": "1.91% (inactive)"}
{"smiles": "COc1ccccc1CNc1cc(-c2ccccc2CN(C)C)ncn1", "activity change, negative = inhibition": "4.55% (inactive)"}
{"smiles": "CN(Cc1ccco1)c1nc(-c2ccccc2C(F)(F)F)nc2ccccc12", "activity change, negative = inhibition": "-5.74% (inactive)"}
{"smiles": "O=c1c(CCc2ccccc2)nc2cnc(N3CCOCC3)nc2n1-c1ccccc1", "activity change, negative = inhibition": "4.55% (inactive)"}
{"smiles": "O=c1c(CCc2ccccc2)nc2cnc(N3CCNCC3)nc2n1Cc1cccs1", "activity change, negative = inhibition": "4.15% (inactive)"}
{"smiles": "N#CCCn1c(=O)c(-c2cccc(C#N)c2)nc2cnc(Oc3cccc(Cl)c3)nc21", "activity change, negative = inhibition": "8.05% (inactive)"}
{"smiles": "Cn1cc(-c2nc3cnc(N4CCNCC4)nc3n(C3CC3)c2=O)c2ccccc21", "activity change, negative = inhibition": "1.53% (inactive)"}
{"smiles": "COc1ccccc1-c1ccc2ncnc(N3CCNCC3)c2c1", "Potency": "7.94 µM (active)"}
{"smiles": "COCCn1c(=O)c(-c2ccccc2)nc2cnc(Oc3cccc(Cl)c3)nc21", "activity change, negative = inhibition": "5.74% (inactive)"}
{"smiles": "COc1ccccc1-c1nccc(NCc2cccs2)n1", "activity change, negative = inhibition": "7.5% (inactive)"}
{"smiles": "Clc1ccccc1-c1nc(-n2ccnc2)c2ccccc2n1", "Potency": "1 µM (active)"}
{"smiles": "COc1ccc(-n2c(=O)c(CCc3ccccc3)nc3cnc(OC)nc32)cc1", "activity change, negative = inhibition": "2.45% (inactive)"}
{"smiles": "COc1ccc(Oc2ncc3nc(-c4cccc(C#N)c4)c(=O)n(Cc4cccc(OC)c4)c3n2)cc1", "activity change, negative = inhibition": "8.27% (inactive)"}
{"smiles": "N#Cc1cccc(-c2nc(NCCN3CCOCC3)c3ccccc3n2)c1", "Potency": "7.94 µM (active)"}
{"molecular_target": "Ubiquitin carboxyl-terminal hydrolase 1 (Homo sapiens) (UniProt O94782)", "sequence (O94782 whole entry, looked up)": "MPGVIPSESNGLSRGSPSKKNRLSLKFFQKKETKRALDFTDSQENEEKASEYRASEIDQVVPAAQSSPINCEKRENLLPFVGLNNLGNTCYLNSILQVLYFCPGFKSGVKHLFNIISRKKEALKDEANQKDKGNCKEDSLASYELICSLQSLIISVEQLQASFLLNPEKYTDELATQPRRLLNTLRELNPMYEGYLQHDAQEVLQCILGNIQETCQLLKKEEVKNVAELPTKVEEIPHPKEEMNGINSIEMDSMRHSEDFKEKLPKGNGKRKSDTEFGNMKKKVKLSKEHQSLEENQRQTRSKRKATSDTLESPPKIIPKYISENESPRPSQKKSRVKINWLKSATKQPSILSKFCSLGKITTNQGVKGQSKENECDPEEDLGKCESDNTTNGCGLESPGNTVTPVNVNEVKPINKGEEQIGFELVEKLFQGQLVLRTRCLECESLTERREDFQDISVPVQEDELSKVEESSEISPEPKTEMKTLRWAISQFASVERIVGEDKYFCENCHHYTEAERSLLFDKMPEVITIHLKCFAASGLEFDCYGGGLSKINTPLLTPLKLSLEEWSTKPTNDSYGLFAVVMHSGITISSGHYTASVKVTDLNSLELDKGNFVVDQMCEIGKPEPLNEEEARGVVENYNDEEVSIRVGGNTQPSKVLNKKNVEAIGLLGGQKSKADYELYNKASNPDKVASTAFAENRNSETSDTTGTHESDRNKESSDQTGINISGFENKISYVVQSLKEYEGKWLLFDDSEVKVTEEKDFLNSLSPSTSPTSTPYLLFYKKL", "test": "Inhibitors of USP1/UAF1: Pilot qHTS (AID 504865); note: nearly all actives have a fitted effect of over 35% in size;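 for activity change, negative = inhibition: rhodamine fluorescence freed from ubiquitin-rhodamine substrate followed over time; top concentration of the series differs between compounds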", "conditions": "purified USP1/UAF1, Ub-rhodamine cleavage fluorescence; series mostly up to 54.9 µM; activity change, negative = inhibition: at the top concentration", "outline": "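USP1/UAF1 complex at 1 nM preincubated 15 min at room temperature with compound, then Ub-Rho substrate added at 150 nM final. Fluorescence (480/540 nm) read kinetically in 50 mM HEPES pH 7.8, 0.5 mM EDTA, 1 mM TCEP, 0.1 mg/ml BSA, 0.01% Tween-20.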"}
{"smiles": "Cc1cccc(CNc2ncncc2-c2ccccc2CN(C)C)c1", "activity change, negative = inhibition": "-10.9% (inactive)"}
{"smiles": "COc1ccc(Oc2ncc3nc(-c4cc(F)cc(F)c4)c(=O)n(C4CC4)c3n2)cc1", "activity change, negative = inhibition": "-11.9% (inactive)"}
{"smiles": "COc1ccccc1-c1nccc(N2CCN(C)CC2)n1", "activity change, negative = inhibition": "-12.6% (inactive)"}
{"smiles": "Cc1nc2cnc(N3CCN(C)CC3)nc2n(CCc2ccccc2)c1=O", "activity change, negative = inhibition": "-9.74% (inactive)"}
{"smiles": "COc1cccc(-c2cncnc2NCCN2CCOCC2)c1", "activity change, negative = inhibition": "-3.69% (inactive)"}
{"smiles": "O=c1c(CCc2ccccc2)nc2cnc(Oc3ccccc3)nc2n1C1CC1", "activity change, negative = inhibition": "-16.7% (inactive)"}
{"smiles": "CCNc1ncc2ncc(=O)n(Cc3ccc(F)cc3)c2n1", "activity change, negative = inhibition": "-12.1% (inactive)"}
{"smiles": "COc1cccc(Cn2c(=O)cnc3cnc(Nc4cccc(OC)c4)nc32)c1", "activity change, negative = inhibition": "-4.55% (inactive)"}
{"smiles": "COc1cccc(-c2ccc3ncnc(NCc4cnc(C)cn4)c3c2)c1", "activity change, negative = inhibition": "-5.6% (inactive)"}
{"smiles": "Cn1c(=O)c(-c2ccccc2)nc2cnc(N3CCOCC3)nc21", "activity change, negative = inhibition": "-7.19% (inactive)"}
{"smiles": "CN1CCN(c2ncc3nc(-c4cn(C)c5ccccc45)c(=O)n(C[C@H]4CCCO4)c3n2)CC1", "activity change, negative = inhibition": "-16.3% (inactive)"}
{"smiles": "COc1ccc2[nH]cc(CCNc3ncnc4ccc(-c5ccoc5)cc34)c2c1", "activity change, negative = inhibition": "-9.83% (inactive)"}
{"smiles": "O=c1c(-c2cccc(F)c2)nc2cncnc2n1Cc1ccc(F)cc1", "activity change, negative = inhibition": "-16.3% (inactive)"}
{"smiles": "COc1ccccc1CNc1ncnc2ccc(-c3cccc(NS(C)(=O)=O)c3)cc12", "activity change, negative = inhibition": "-12.7% (inactive)"}
{"smiles": "COc1ccc(CNc2ncncc2-c2ccccc2OC)c(OC)c1", "activity change, negative = inhibition": "-14.9% (inactive)"}
{"smiles": "COCCn1c(=O)c(-c2cccs2)nc2cnc(Oc3ccccc3)nc21", "activity change, negative = inhibition": "-17.9% (inactive)"}
{"smiles": "CN(C)c1ncnc2ccc(-c3cccc(NS(C)(=O)=O)c3)cc12", "activity change, negative = inhibition": "-12.7% (inactive)"}
{"smiles": "COc1ccc(Oc2ncc3nc(-c4ccc(F)cc4)c(=O)n(C[C@H]4CCCO4)c3n2)cc1", "activity change, negative = inhibition": "-16.6% (inactive)"}
{"smiles": "CN(C)c1ncc2nc(CCc3ccccc3)c(=O)n(CCC#N)c2n1", "activity change, negative = inhibition": "-13.1% (inactive)"}
{"smiles": "CN(C)c1ncc2nc(CCc3ccccc3)c(=O)n(CCc3ccccc3)c2n1", "activity change, negative = inhibition": "-18.5% (inactive)"}
{"smiles": "COc1ccc(CNc2cc(-c3cccc(NS(C)(=O)=O)c3)ncn2)c(OC)c1", "activity change, negative = inhibition": "-19.6% (inactive)"}
{"smiles": "O=c1c(CCc2ccccc2)nc2cnc(Nc3ccccc3)nc2n1C[C@H]1CCCO1", "activity change, negative = inhibition": "-16.1% (inactive)"}
{"smiles": "CCNc1ncc2nc(CCc3ccccc3)c(=O)n(Cc3cccc(OC)c3)c2n1", "activity change, negative = inhibition": "-10.1% (inactive)"}
{"smiles": "COCCn1c(=O)c(-c2cc(F)cc(F)c2)nc2cnc(N3CCN(C)CC3)nc21", "activity change, negative = inhibition": "-8.82% (inactive)"}
{"smiles": "COc1ccccc1CNc1cc(-c2ccccc2CN(C)C)ncn1", "activity change, negative = inhibition": "-8.5% (inactive)"}
{"smiles": "CN(Cc1ccco1)c1nc(-c2ccccc2C(F)(F)F)nc2ccccc12", "Potency": "28.2 µM (active)"}
{"smiles": "O=c1c(CCc2ccccc2)nc2cnc(N3CCOCC3)nc2n1-c1ccccc1", "activity change, negative = inhibition": "-8.03% (inactive)"}
{"smiles": "O=c1c(CCc2ccccc2)nc2cnc(N3CCNCC3)nc2n1Cc1cccs1", "activity change, negative = inhibition": "-11.7% (inactive)"}
{"smiles": "N#CCCn1c(=O)c(-c2cccc(C#N)c2)nc2cnc(Oc3cccc(Cl)c3)nc21", "activity change, negative = inhibition": "-6.56% (inactive)"}
{"smiles": "Cn1cc(-c2nc3cnc(N4CCNCC4)nc3n(C3CC3)c2=O)c2ccccc21", "activity change, negative = inhibition": "-13.7% (inactive)"}
{"smiles": "COc1ccccc1-c1ccc2ncnc(N3CCNCC3)c2c1", "activity change, negative = inhibition": "-11.4% (inactive)"}
{"smiles": "COCCn1c(=O)c(-c2ccccc2)nc2cnc(Oc3cccc(Cl)c3)nc21", "activity change, negative = inhibition": "-17.6% (inactive)"}
{"smiles": "Clc1ccccc1-c1nc(-n2ccnc2)c2ccccc2n1", "activity change, negative = inhibition": "-21.4% (inactive)"}
{"smiles": "COc1ccc(-n2c(=O)c(CCc3ccccc3)nc3cnc(OC)nc32)cc1", "activity change, negative = inhibition": "-11.6% (inactive)"}
{"smiles": "COc1ccc(Oc2ncc3nc(-c4cccc(C#N)c4)c(=O)n(Cc4cccc(OC)c4)c3n2)cc1", "activity change, negative = inhibition": "-8.74% (inactive)"}
{"smiles": "N#Cc1cccc(-c2nc(NCCN3CCOCC3)c3ccccc3n2)c1", "activity change, negative = inhibition": "-18.2% (inactive)"}
